SARS PLP yeast – qHTS of Yeast-based Assay for SARS-CoV PLP; S. cerevisiae expressing SARS-CoV PLpro, growth rescue; Potency, µM (series often up to 32.9 µM), hits mostly activators; 0.19% of 330,000 active; AID 485353, 2010; calls by dose curve; note: nearly all actives have a fitted effect of over 55% in size
HCV inhibitor – qHTS Assay for Inhibitors of Hepatitis C Virus (HCV); Huh7.5.1 HCVcc-Cre infection, luciferase reporter, 44 h; Potency, µM (top dose mostly 41.8 µM), hits mostly inhibitors; 3.4% of 340,000 active
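Luciferase read-out (15 sec integration) after a 15 min room-temperature substrate step quantifies HCVcc-Cre infection. Cells, 1,000 per well, had compound added 4 h post-plating, then virus at ~0.5 moi, and were cultured 44 h.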
Sm TGR block – qHTS Assay for the Inhibitors of Schistosoma Mansoni Peroxiredoxins | 3% of 360,000 active | Potency, µM (highest dose often 114 µM), hits mostly inhibitors | AID 485364, 2010 | purified TGR, DTNB reduction, TNB absorbance 405 nm; note: nearly all actives have a fitted effect of over 60% in size
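Kinetic colorimetric format: TGR-catalysed, NADPH-driven DTNB reduction monitored via TNB absorbance. Enzyme dispensed at 20 nM; compound exposure 15 min at room temperature before reaction start.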
Pf growth 96h – Primary qHTS for delayed death inhibitors of the malarial parasite plastid, 96 hour incubation; P. falciparum luciferase reporter growth, 96 h; Potency, µM (titrated, usually from 28.7 µM), most hits filed as inhibitors; 6.9% of 320,000 active
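Two-generation exposure (96 h) targets delayed-death phenotype. Reporter parasites carrying integrated firefly luciferase, in red cells at 2% hematocrit and 0.05% parasitemia final, kept at 37 C, 5% CO2; luminescence loss indicates inhibition.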
Pf growth 48h – Primary qHTS for delayed death inhibitors of the malarial parasite plastid, 48 hour incubation. P. falciparum luciferase growth in erythrocytes, 48 h. Potency, µM (top dose mostly 28.7 µM), hits mostly inhibitors. 5.9% of 310,000 active
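Compounds are pin-transferred into medium, infected erythrocytes (2% hematocrit, 0.1% parasitemia final) are added, and plates sit one parasite generation at 37 C in 5% CO2. Detection reagent is then added and luminescence measured.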
HCMV antiviral – qHTS Assay for inhibitors of the human cytomegalovirus (HCMV); HFF cells, HCMV-luciferase reporter, 72 h; hits give low values; activity change, negative = inhibition, % at 57.5 µM; 4.5% of 410,000 active; AID 1259415, 2018; in the data active = activity change below about -60%; inconclusive = no clear call, values can overlap the other calls; inactive = above about -39%
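Cell-based, HFFs, 1000 cells/well, 16 h 37C; cpds in DMSO + HCMV-luc, MOI 1 PFU/cell; 72 h 37C; OneGlo luminescence after 5 min RT; norm. to buffer vs Salinomycin 10uM.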
Numbers stand for hits; i = inactive; ? = inconclusive; nt = not tested or not shown. This is a sample that favours compounds with a hit; in the whole collection about 15% have one here. Unless noted, calls come from the whole dose curve; as a rule, active = well fitted curve in the direction sought with a large enough effect; inconclusive = small, poorly fitted or top-dose-only effect, or another doubt; inactive = no such curve, though single readings can be large; an effect the other way counts as inactive or inconclusive.

SMILES	SARS PLP yeast	HCV inhibitor	Sm TGR block	Pf growth 96h	Pf growth 48h	HCMV antiviral
O=C1NC(=O)N(CCc2ccc(F)cc2)C(=O)/C1=C\C=C\c1ccccc1	i	4µM	?	?	i	i
O=[N+]([O-])c1ccc(S(=O)(=O)CC(CN2CCOCC2)N2CCOCC2)cc1 (stereo not drawn)	i	11µM	?	?	i	-102
CC(=O)Nc1ccc(N(C(=O)c2ccco2)C(C(=O)NC2CCCCC2)c2ccccc2)cc1 (stereo not drawn)	i	i	i	i	?	-64
CCN(CC)CCCNC(=O)C1CCN(C(=O)c2oc3cc4sc(N(C)C)nc4cc3c2C)CC1	i	?	i	12µM	i	i
Oc1c(Cl)cc(CN2CCCCC2)c2cccnc12	i	nt	4.47µM	i	3.7µM	nt
CC(CCc1ccccc1)NC(=O)Cn1c(=O)nc(-c2ccccc2F)c2cc(Cl)ccc21 (stereo not drawn)	nt	nt	i	nt	nt	i
CCCCCCCSc1cc(OC)c(CCN(C)C)cc1OC	i	?	i	4.7µM	?	i
CCCn1c(=N)c(C(=O)NC(C)c2ccccc2)cc2c(=O)n3ccccc3nc21 (stereo not drawn)	nt	nt	i	nt	nt	i
Cc1sc2c(c1C)C(c1ccc(C(C)(C)C)cc1)=NCC(=O)N2CC(=O)Nc1nccs1	i	i	i	10µM	?	i
Cc1ccc(N2CC(C(=O)NCc3n[nH]c(=O)c4ccccc34)CC2=O)cc1 (stereo not drawn)	i	i	i	i	i	i
C[C@H](CO)N1C[C@H](C)[C@@H](CN(C)S(C)(=O)=O)Oc2ccc(NC(=O)NC3CCCCC3)cc2C1=O	i	i	nt	nt	nt	i
Nc1c2ccccc2nc2ccccc12	i	5µM	i	4.7µM	5.2µM	-99
CC1CCN(C(=O)/C(=C\c2ccco2)NC(=O)c2ccccc2)CC1	i	i	i	?	i	i
O=C(c1ccccc1)N1CCCOC1c1ccccc1 (stereo not drawn)	i	i	i	i	?	i
COc1ccc(Cn2nnc3c(=O)[nH]c(C4CCCN(C(=O)c5ccccc5)C4)nc32)cc1 (stereo not drawn)	i	?	i	11.7µM	?	i
CC1Sc2ccc(C(=O)N(CCc3ccccc3)Cc3ccccc3)cc2NC1=O (stereo not drawn)	nt	nt	nt	nt	nt	i
CCC(C)n1c(=S)[nH]c2c(sc3ccc([N+](=O)[O-])cc32)c1=O (stereo not drawn)	i	?	i	?	i	?
COc1cc(C(c2c(C)[nH][nH]c2=O)c2c(C)[nH][nH]c2=O)cc(Br)c1OC	i	i	i	7.4µM	i	i
COCCN(Cc1ccc(C)cc1)C(=O)[C@H]1O[C@@H](n2cnc3c(N)ncnc32)[C@H](O)[C@@H]1O	nt	nt	nt	nt	nt	i
COc1ccc(-c2nsc(SCC(=O)NCC3CCCO3)n2)cc1 (stereo not drawn)	i	i	i	?	i	-77.3
CC1(C)C2CC=C(/C=N/NC(=S)Nc3cccnc3)C1C2 (stereo not drawn)	i	i	i	?	?	i
CCOc1ccc(CCNC(=O)c2cn(C)c3ccc(S(=O)(=O)N4CCCCC4)cc3c2=O)cc1OCC	nt	nt	i	nt	nt	i
CC(C)(C)CC(C)(C)c1ccc(OCCOCC[N+](C)(C)Cc2ccccc2)cc1	nt	?	i	0.47µM	0.93µM	-94
CCc1nnc(NC(=O)COC(=O)c2cc(OC)cc(OC)c2)s1	i	i	nt	nt	nt	i
O=C(CN1CCN(Cc2ccccc2Cl)C1=O)NCCCN1CCOCC1	i	i	i	i	i	i
O=C1NC(=O)C(=Cc2ccc(OCCOc3ccc([N+](=O)[O-])cc3)cc2)C(=O)N1	i	i	16µM	i	i	i
CCCC[n+]1c(C)sc2ccc(C)cc21	i	i	i	4.7µM	i	i

High-throughput results as filed in PubChem BioAssay.
